The source made the active and inactive calls. How the source made its calls: active means hit-call score of the fitted dose curve at least 0.9, where 1 is the maximum; inactive means score below 0.9.
read-out: NAD(P)H dehydrogenase [quinone] 1 (NQO1), NQO1 (gene 1728); test: LTEA_HepaRG_NQO1: Life Technologies and Expression Analysis (LTEA) Assay for NAD(P)H dehydrogenase [quinone] 1 (NQO1) using HepaRG (AID 2283526); settings: mRNA level, 48 h; actives raise or lower the signal
Experimental: LTEA_HepaRG is a cell based, multiplexed-readout assay that uses HepaRG, a human liver cell line, with measurements taken at 48 hours after chemical dosing on a 96-well plate.LTEA_HepaRG_NQO1 is one of 102 assay component(s) measured in the LTEA HepaRG cell culture assay. It is a marker of Diseases associated with NQO1 include Tardive Dyskinesia and Childhood Leukemia.Data from the assay component LTEA_HepaRG_NQO1 was analyzed into 1 endpoint. This assay endpoint, LTEA_HepaRG_NQO1, was analyzed with bidirectional fitting relative to DMSO as the negative control and baseline of activity. Using a type of inducible reporter, measures of mRNA induction for gain or loss-of-signal activity can be used to understand regulation of transcription factor activity. To generalize the intended target to other relatable targets, this assay endpoint is annotated to the oxidoreductase intended target family, where the subfamily is quinone-acceptor.
A total of 1060 chemcials from the ToxCast library were tested in eight-point concentration-response experiments. Cell culture and cytotoxicity assays were conducted at Thermo Fisher Scientific's Custom Services facility (Madison, WI). A single lot of human HepaRG cells (Thermo Fisher Scientific, Frederick, MD) was used for the cell culture experiments. 96-well format collagen type I coated plates of human HepaRG cells were prepared using established methods. Briefly, cryopreserved HepaRG cells were thawed, plated at a density of approximately 100,000 cells/well in HepaRG Thaw, Plate, and General Purpose media (HPRG770, Thermo Fisher Scientific), and incubated for 48 hours. 0.5% DMSO was selected as vehicle control to balance the requisite need of DMSO in HepaRG cultures to maintain differentiation (for example, baseline metabolism, proportions of hepatocytes vs. cholangiocytes), while enabling further hepatic receptor pathway activation (for example, PXR and CAR) in response to chemical exposure. 48 hours after plating, the culture medium was replaced with HepaRG Serum-Free Incudtion Media. Cells were exposed to each test chemical in duplicate and maintained in CO2 incubators for another 48 hours. Chemical plates were thawed to room temperature and 200x concentrations of treatment groups were prepared. 8-point conentration-reponse curves were made with the highest exposure at 100 uM, followed by half-log dilutions, all in 0.5% DMSO. Each test plate contained variouse controls, induction positive controls (1mM phenobarbital), cytotoxicity positive controls ([…] aflatoxin B1), vehicle controls (0.5% DMSO), and total lysis controls (0.5% DMSO). Cell morphology images were taken using an Essen IncuCyte FLR automated microscope, with six 96-well plates imaged in about 24 minutes. Images were captured and exported and JPEG files. Spent culture media was transfered to black-well plates for the LDH assay, and remaining media was sorted at -80 C for later use. Cells were treated with RLT buffer and frozen until shipped for gene expression analysis. Total RNA was isolated from the cell suspension in 75 uL of Buffer RLT (Qiagen, Germantown, MD 20874) by Quintiles/Expression Analysis (Durham, NC) using a custom isolation procedure. Total RNA from each plate well was transferred to a preamplification plate. Fluidigm's 96.96 Dynamic ArrayTM (Fluidigm, Amsterdam, the Netherlands) technology was used for gene expression analyses by quantitative reverse transcription polymerase chain reaction (qRT-PCR, performed by Quintiles/Expression Analysis, Durham, NC)89. Standard TaqManTM Assays (Applied Biosystems/ThermoFisher Scientific, Foster City, CA) were used to assess the expression of 93 genes selected based on their selectivity and sensitivity to important hepatic receptors known to be modulated by environmental chemicals; importance in human hepatocyte functionality; and hepatotoxicity. […]

| Compound | outcome | AC50 |
| --- | --- | --- |
| CCNc1nc(Cl)nc(NC(C)(C)C#N)n1 | inactive | – |
| CCCCSP(=O)(SCCCC)SCCCC | inactive | – |
| COP(=O)(OC)SCn1c(=O)oc2cc(Cl)cnc21 | inactive | – |
| CCCCN(CC)c1c([N+](=O)[O-])cc(C(F)(F)F)cc1[N+](=O)[O-] | inactive | – |
| CNc1cnn(-c2cccc(C(F)(F)F)c2)c(=O)c1Cl | inactive | – |
| CCCOCC(=Nc1ccc(Cl)cc1C(F)(F)F)n1ccnc1 | inactive | – |
| S=C1NCCN1 | inactive | – |
| CCOP(=O)(SC(C)CC)N1CCSC1=O (stereo not given) | inactive | – |
| CC[C@H](C)[C@H]1O[C@]2(C=C[C@@H]1C)C[C@@H]1C[C@@H](C/C=C(\C)[C@@H](O[C@H]3C[C@H](OC)[C@@H](O[C@H]4C[C@H](OC)[C@@H](NC)[C@H](C)O4)[C@H](C)O3)[C@@H](C)/C=C/C=C3\CO[C@@H]4[C@H](O)C(C)=C[C@@H](C(=O)O1)[C@]34O)O2 | – | 31.7 µM (active) |
| COP(=O)(OC)C(O)C(Cl)(Cl)Cl (stereo not given) | inactive | – |
| CC(C)N(C(=O)SCC(Cl)=C(Cl)Cl)C(C)C | inactive | – |
| COP(=O)(OC)OC(Br)C(Cl)(Cl)Br (stereo not given) | – | 21.1 µM (active) |
| CCC(=O)Nc1ccc(Cl)c(Cl)c1 | inactive | – |
| CCCCOC(=O)[C@@H](C)Oc1ccc(Oc2ccc(C#N)cc2F)cc1 | inactive | – |
| COc1ccc(C(=CC(=O)N2CCOCC2)c2ccc(Cl)cc2)cc1OC | inactive | – |
| N#CSCSC#N | inactive | – |
| CNC(=O)ON=C(C)SC | inactive | – |
| COP(=O)(NC(C)=O)SC (stereo not given) | inactive | – |
| CC1(C(=O)Nc2ccc(O)c(Cl)c2Cl)CCCCC1 | inactive | – |
| CCCSP(=O)(OCC)Oc1ccc(Br)cc1Cl (stereo not given) | inactive | – |

| Compound | outcome | AC50 |
| --- | --- | --- |
| CCOC(=O)CC(SP(=O)(OC)OC)C(=O)OCC (stereo not given) | inactive | – |
| C=C(C)[C@H]1Cc2c(ccc3c2O[C@@H]2COc4cc(OC)c(OC)cc4[C@@H]2C3=O)O1 | inactive | – |
| C#CC(C)(C)NC(=O)c1cc(Cl)cc(Cl)c1 | inactive | – |
| CC(C)=CC1C(C(=O)OCN2C(=O)C3=C(CCCC3)C2=O)C1(C)C (stereo not given) | inactive | – |
| CC(Oc1cccc(Cl)c1)C(=O)O (stereo not given) | inactive | – |
| CC(=NC#N)N(C)Cc1ccc(Cl)nc1 | inactive | – |
| CCc1cnc(C2=NC(C)(C(C)C)C(=O)N2)c(C(=O)O)c1 (stereo not given) | inactive | – |
| C[Si](Cn1cncn1)(c1ccc(F)cc1)c1ccc(F)cc1 | inactive | – |
| CCCSP(=O)(OCC)SCCC | inactive | – |
| CC(C)[C@H](C(=O)O[C@H](C#N)c1cccc(Oc2ccccc2)c1)c1ccc(Cl)cc1 | inactive | – |
| CNC(=O)Oc1cccc2c1OC(C)(C)O2 | inactive | – |
| Cc1cc(C2CC2)nc(Nc2ccccc2)n1 | inactive | – |
| CCOP(=S)(OCC)SCCSCC | inactive | – |
| CN1COCN(Cc2cnc(Cl)s2)C1=N[N+](=O)[O-] | inactive | – |
| CCOP(=O)(NC(C)C)Oc1ccc(SC)c(C)c1 (stereo not given) | inactive | – |
| FC(F)C(F)(F)OCC(Cn1cncn1)c1ccc(Cl)cc1Cl (stereo not given) | inactive | – |
| CCOP(=S)(OCC)Oc1ccc([N+](=O)[O-])cc1 | inactive | – |
| CN(C)NC(=O)CCC(=O)O | inactive | – |
| C[N+]1(C)CCCCC1 | inactive | – |
| CCOC(=O)COc1cc(-c2nn(C)c(OC(F)F)c2Cl)c(F)cc1Cl | inactive | – |

Reference: PubChem BioAssay (EPA / NIEHS)
